Shown are actives, neighbours in structure and some others; about 6.2% of the full set was active somewhere.
KB-V1 cytotox: KB-V1 MDR subline cytotoxicity | KB-V1 MDR cells viability, CellTiter-Glo, 72 h | Potency, µM (top dose mostly 46.1 µM), hits mostly cytotoxic | actives 3.4% (n = 400,000) | AID 1347076; note: % is set by controls: 0 for no effect and ±100 for the full control effect; nearly all actives have a fitted effect of over 60% in size
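Cells of the MDR subline KB-V1 are plated, dosed with compound at multiple concentrations, and incubated 72 h at 37 degrees C; CellTiter-Glo is then added and luminescence read after 10 min.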
S2 tox: cell viability loss in ATXN counter-screen; S2 cells (HEK-293 line with an ATXN2-luciferase reporter) viability, CellTiter-Fluor protease fluorescence, 24 h; Potency, µM (top dose mostly 56.7 µM), usual class: cytotoxic; actives 0.49% (n = 400,000); AID 651635; note: nearly all actives have a fitted effect of over 40% in size
ATXN2 expr inh: ATXN2 expression inhibition; HEK-293 ATXN2-luciferase reporter, luminescence, 24 h; Potency, µM (highest dose often 57 µM), for the others: at the top dose activity change, negative = inhibition, usual class: inhibitors; actives 0.72% (n = 360,000); note: % is set by controls: 0 for no effect and ±100 for the full control effect; nearly all actives have a fitted effect of over 55% in size
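qHTS (up to 57 uM final) was run with 24 h compound exposure of reporter cells at 37 °C. Each well was multiplexed: SteadyGlo luminescence measured ATXN2-luciferase expression after a fluorogenic Gly-Phe-AFC viability readout (25 uM final).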
HT1080-NT tox: kills 2HG-producing HT-1080-NT fibrosarcoma cells; AID 686970; Potency, µM (titrated, usually from 46.1 µM), for inactives: at the highest dose activity, negative = less viability, most hits filed as cytotoxic; HT-1080-NT fibrosarcoma viability, CellTiter-Glo ATP luminescence, 48 h; actives 1.6% (n = 360,000);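 note: NT is the 2HG producing partner of a matched IDH1 knockdown line; 0% = DMSO-treated cells and -100% = media-only wells without cells; nearly all actives have a fitted effect of over 55% in size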
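Fibrosarcoma NT cells, 750 per well in 5% FBS RPMI, were exposed to compound for 48 hours. Viability: CellTiter-Glo luminescence.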
KB-3-1 tox: KB-3-1 parental cell cytotoxicity; KB-3-1 viability, CellTiter-Glo ATP luminescence, 72 h; Potency, µM (titrated, usually from 46.1 µM), hits mostly cytotoxic; actives 1.4% (n = 400,000); AID 1347075; note: % is set by controls: 0 for no effect and ±100 for the full control effect; nearly all actives have a fitted effect of over 60% in size
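Cells are dispensed, compounds pinned in, plates held at 37 °C for 72 h, then CellTiter-Glo is added and luminescence read after 10 minutes. Cell line: parental KB-3-1 in phenol-red-free DMEM, 10% FBS.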
HT1080 IDH1KD tx: kills HT-1080 cells with IDH1 knockdown | HT-1080 IDH1 knockdown viability, ATP luminescence, 48 h | Potency, µM (highest dose often 46.1 µM), inactives show at the highest dose activity, negative = toxicity, usual class: cytotoxic | actives 2% (n = 360,000);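 note: 0% = DMSO wells and -100% = cell-free medium wells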
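Assay cells: HT-1080 with IDH1 knockdown, 750 per well, RPMI/5% FBS. Exposure: 48 h at 37 °C following 2 h pre-incubation. Read: CellTiter-Glo luminescence; fitted concentration-response, curve class assigned.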
* = called active by the depositor; ! = not active in a repeat; [ ] = remark or other dose. Calls come from the whole dose curve; as a rule, active = well fitted curve in the direction sought with a large enough effect; inconclusive = small, poorly fitted or top-dose-only effect, or another doubt; inactive = no such curve, though single readings can be large; an effect the other way counts as inactive or inconclusive. Potency is the fitted concentration of half-maximal effect.

For COc1ccc(-c2cc(=S)ss2)cc1 the results were S2 tox inactive and ATXN2 expr inh -4.1%.
Screening N#CCCSc1ncnc2c1oc1ccccc12 returned KB-V1 cytotox 11.6µM*, S2 tox inactive, ATXN2 expr inh -2.8%, HT1080-NT tox 3.3%, KB-3-1 tox inconclusive and HT1080 IDH1KD tx inconclusive.
For CC(=O)N(Cc1cccnc1)c1nc2c(C)c(C)ccc2s1 the results were KB-V1 cytotox inactive and KB-3-1 tox inactive.
`Cc1nc2n(c(=O)c1CCN1CCC(c3noc4cc(F)ccc34)CC1)CCC[C@H]2O` gave KB-V1 cytotox inactive, S2 tox inactive, ATXN2 expr inh -10.8%[25.6 µM] and KB-3-1 tox inactive.
For c1ccc(CSc2nnc(-c3ccco3)n2Cc2ccco2)cc1 the results were KB-V1 cytotox 20.6µM*, S2 tox inactive, ATXN2 expr inh 28.1%, HT1080-NT tox 1.4%, KB-3-1 tox inconclusive and HT1080 IDH1KD tx -1.7%.
`O=C(O)CCSc1nnc(-c2ccncc2)n1-c1ccccc1` gave KB-V1 cytotox inactive, S2 tox inactive, ATXN2 expr inh -6.0%, HT1080-NT tox -2.0%, KB-3-1 tox inactive and HT1080 IDH1KD tx 2.8%.
CCCCC(=O)NC(c1ccc(Cl)cc1Cl)c1ccc2cccnc2c1O (stereo not drawn) was read as KB-V1 cytotox inconclusive, S2 tox inactive, ATXN2 expr inh inconclusive, HT1080-NT tox inconclusive, KB-3-1 tox 3.26µM* and HT1080 IDH1KD tx inconclusive.
For CN(CC(=O)NCCc1ccc(S(N)(=O)=O)cc1)CC(=O)Nc1ccc(Cl)c(C(F)(F)F)c1 the results were KB-V1 cytotox inactive, S2 tox inactive, ATXN2 expr inh inconclusive, HT1080-NT tox 0.5%, KB-3-1 tox 16.4µM* and HT1080 IDH1KD tx -9.7%.
`O=c1[nH]c(=O)n([C@H]2C[C@H](O)[C@@H](CO)O2)cc1F` gave KB-V1 cytotox inconclusive, S2 tox inconclusive, ATXN2 expr inh 7.94µM*!, HT1080-NT tox 0.461µM*, KB-3-1 tox inconclusive and HT1080 IDH1KD tx 0.731µM*.
Screening COC(=O)c1sccc1NC(=O)c1csc(C)c1 returned KB-V1 cytotox 16.4µM*, S2 tox inactive, ATXN2 expr inh 1.1%, HT1080-NT tox -22.1%, KB-3-1 tox inactive and HT1080 IDH1KD tx inconclusive.
Screening CCN(CC(=O)NCc1ccc(Cl)cc1)C(=O)c1ccc(C#N)cc1 returned KB-V1 cytotox inactive, S2 tox inactive, ATXN2 expr inh -28.0%, HT1080-NT tox -0.4%, KB-3-1 tox inactive and HT1080 IDH1KD tx 2.4%.
For Cc1ccc(N(CC(=O)Nc2cccc(Cl)c2)S(=O)(=O)c2cccs2)cc1 the results were KB-V1 cytotox inactive, S2 tox inactive, ATXN2 expr inh 6.5% and KB-3-1 tox inactive.
For CN(C)S(=O)(=O)c1ccc(Nc2ccc(-c3ccc4c(c3)OCCO4)nn2)cc1 the results were KB-V1 cytotox inactive, S2 tox inactive, ATXN2 expr inh 0.7%, HT1080-NT tox 6.6%, KB-3-1 tox inactive and HT1080 IDH1KD tx -1.7%.
O=C(OCc1nnc(-c2ccccc2)o1)c1cccc(S(=O)(=O)N2CCOCC2)c1 was read as KB-V1 cytotox inactive, S2 tox inactive, ATXN2 expr inh 10.1%, HT1080-NT tox 2.2%, KB-3-1 tox inactive and HT1080 IDH1KD tx 3.7%.
`O=C(c1cc2sccc2n1Cc1ccccc1)N1CCCc2ccccc21` gave KB-V1 cytotox inactive, S2 tox inactive, ATXN2 expr inh 9.7%, HT1080-NT tox -8.7%, KB-3-1 tox inactive and HT1080 IDH1KD tx -16.7%.
`COc1ccccc1OCCCn1cc(C#N)c2ccccc21` gave KB-V1 cytotox 5.17µM*, S2 tox inactive, ATXN2 expr inh -10.0%, HT1080-NT tox 0.3%, KB-3-1 tox 11.6µM* and HT1080 IDH1KD tx -0.1%.
For CCOC(=O)c1c(C)[nH]c(C(=O)OCC(=O)Nc2cccnc2Cl)c1C the results were KB-V1 cytotox inconclusive, S2 tox inactive, ATXN2 expr inh 4.1%, HT1080-NT tox 3.9%, KB-3-1 tox inactive and HT1080 IDH1KD tx 2.7%.
`CC(C)(C)OC(=O)NCc1ccc(NC(=O)c2nc[nH]c2C(=O)NCCNC(=O)c2[nH]cnc2C(=O)Nc2ccc(CNC(=O)OC(C)(C)C)cc2)cc1` gave KB-V1 cytotox inactive, S2 tox inconclusive, ATXN2 expr inh -28.9%, HT1080-NT tox 11.6µM*, KB-3-1 tox inactive and HT1080 IDH1KD tx 13µM*.
Cc1ccc2c(c1)nnn2C1CCN(S(=O)(=O)c2ccc(C(=O)N3CC(C)CC(C)C3)cc2)CC1 (stereo not drawn) was read as KB-V1 cytotox inconclusive, S2 tox inactive, ATXN2 expr inh inconclusive, HT1080-NT tox -12.7%, KB-3-1 tox 16.4µM* and HT1080 IDH1KD tx -12.8%.
COc1ccc(CN(C(=O)CSc2nnc(-c3ccc(F)cc3)o2)c2ccc(F)cc2)cc1 was read as KB-V1 cytotox 20.6µM*, S2 tox inactive, ATXN2 expr inh 6.2%, HT1080-NT tox 1.4%, KB-3-1 tox inactive and HT1080 IDH1KD tx -6.9%.
`O=[N+]([O-])c1c(NCCCO)cc(Sc2ccc(Cl)cc2)c2nonc12` gave KB-V1 cytotox inactive, S2 tox 31.6µM*, ATXN2 expr inh inconclusive, HT1080-NT tox 2.1%, KB-3-1 tox inconclusive and HT1080 IDH1KD tx -1.6%.
Screening COc1ccc(-c2ccc(C(=O)NCc3ccc(F)c(F)c3)c3occc23)c(C)c1 returned KB-V1 cytotox inactive, S2 tox inactive, ATXN2 expr inh inconclusive, HT1080-NT tox inconclusive, KB-3-1 tox inactive and HT1080 IDH1KD tx inconclusive.
Screening CC(C)c1ccc(NC(=S)NCc2cccs2)cc1 returned KB-V1 cytotox 23.1µM*, S2 tox inactive, ATXN2 expr inh 46.7%, HT1080-NT tox 11.2µM*, KB-3-1 tox inactive and HT1080 IDH1KD tx inconclusive.
For Oc1ccc(C=NNC(=S)Nc2ccccc2)nc1 the results were KB-V1 cytotox inactive, S2 tox inactive, HT1080-NT tox inconclusive, KB-3-1 tox 16.4µM* and HT1080 IDH1KD tx 4.61µM*.
`Cc1cc(C(=O)N/N=C/c2cccc([N+](=O)[O-])c2)c2ccccc2n1` gave KB-V1 cytotox inactive, S2 tox inactive, ATXN2 expr inh -13.3%, HT1080-NT tox -9.1%, KB-3-1 tox inactive and HT1080 IDH1KD tx -12.2%.
COc1cc(OC)c2c(-c3cccc(/C=C/c4ccc(F)cc4)c3)cc(=O)oc2c1 was read as KB-V1 cytotox inactive, S2 tox inactive, ATXN2 expr inh 42.4%, HT1080-NT tox -0.9%, KB-3-1 tox inactive and HT1080 IDH1KD tx -9.3%.
